Columns and labels:
[1] = target: T1, Muscle, skeletal receptor tyrosine-protein kinase (Homo sapiens) (UniProt O15146); conditions: at 1 µM;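 also: reported value is the mean percent inhibition of MuSK kinase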
T1 sequence (whole entry): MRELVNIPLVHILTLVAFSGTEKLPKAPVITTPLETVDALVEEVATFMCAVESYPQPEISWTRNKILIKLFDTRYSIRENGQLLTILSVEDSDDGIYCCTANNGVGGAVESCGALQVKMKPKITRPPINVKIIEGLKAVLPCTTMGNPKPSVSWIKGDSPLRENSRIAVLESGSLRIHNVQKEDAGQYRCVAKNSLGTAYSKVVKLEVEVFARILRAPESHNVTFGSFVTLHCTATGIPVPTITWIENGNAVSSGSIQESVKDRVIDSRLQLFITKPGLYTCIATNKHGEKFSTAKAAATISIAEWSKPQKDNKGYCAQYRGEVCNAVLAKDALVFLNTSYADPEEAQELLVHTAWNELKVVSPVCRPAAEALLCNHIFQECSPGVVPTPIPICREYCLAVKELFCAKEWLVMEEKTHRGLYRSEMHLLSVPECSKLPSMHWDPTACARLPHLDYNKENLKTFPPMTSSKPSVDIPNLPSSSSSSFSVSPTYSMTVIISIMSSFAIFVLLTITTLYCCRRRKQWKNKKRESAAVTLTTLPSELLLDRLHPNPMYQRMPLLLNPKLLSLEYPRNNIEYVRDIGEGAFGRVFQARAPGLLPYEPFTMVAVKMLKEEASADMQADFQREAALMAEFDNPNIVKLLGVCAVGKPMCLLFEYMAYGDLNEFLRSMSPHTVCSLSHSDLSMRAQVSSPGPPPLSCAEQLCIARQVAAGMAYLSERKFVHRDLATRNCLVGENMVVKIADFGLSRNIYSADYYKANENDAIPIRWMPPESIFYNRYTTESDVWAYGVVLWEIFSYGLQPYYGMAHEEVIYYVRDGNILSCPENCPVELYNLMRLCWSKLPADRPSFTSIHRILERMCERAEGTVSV

[2] = target: Platelet-derived growth factor receptor alpha (Homo sapiens) (UniProt P16234); conditions: at 0.1 µM
[3] = target: Platelet-derived growth factor receptor alpha (Homo sapiens) (UniProt P16234); conditions: at 1 µM
[4] = test system: Platelet-derived growth factor receptor alpha (Homo sapiens), P16234 [D842V]; conditions: at 0.1 µM
[5] = test system: Platelet-derived growth factor receptor alpha (Homo sapiens), P16234 [D842V]; conditions: at 1 µM
[6] = test system: Platelet-derived growth factor receptor alpha (Homo sapiens), P16234 [T674I]; conditions: at 0.1 µM
[7] = test system: Platelet-derived growth factor receptor alpha (Homo sapiens), P16234 [T674I]; conditions: at 1 µM
[8] = test system: Platelet-derived growth factor receptor alpha (Homo sapiens), P16234 [V561D]; conditions: at 0.1 µM
[9] = test system: Platelet-derived growth factor receptor alpha (Homo sapiens), P16234 [V561D]; conditions: at 1 µM
[10] = target: Platelet-derived growth factor receptor beta (Homo sapiens) (UniProt P09619); conditions: at 0.1 µM
[11] = target: Platelet-derived growth factor receptor beta (Homo sapiens) (UniProt P09619); conditions: at 1 µM
[12] = target: Tyrosine-protein kinase FRK (Homo sapiens) (UniProt P42685); conditions: at 0.1 µM
[13] = target: Tyrosine-protein kinase FRK (Homo sapiens) (UniProt P42685); conditions: at 1 µM
[14] = target: Protein-tyrosine kinase 2-beta (Homo sapiens) (UniProt Q14289); conditions: at 0.1 µM
[15] = target: Protein-tyrosine kinase 2-beta (Homo sapiens) (UniProt Q14289); conditions: at 1 µM
[16] = target: Proto-oncogene tyrosine-protein kinase receptor Ret (Homo sapiens) (UniProt P07949); conditions: at 0.1 µM
[17] = target: Proto-oncogene tyrosine-protein kinase receptor Ret (Homo sapiens) (UniProt P07949); conditions: at 1 µM
[18] = test system: Proto-oncogene tyrosine-protein kinase receptor Ret (Homo sapiens), P07949 [V804L]; conditions: at 0.1 µM
[19] = test system: Proto-oncogene tyrosine-protein kinase receptor Ret (Homo sapiens), P07949 [V804L]; conditions: at 1 µM
[20] = test system: Proto-oncogene tyrosine-protein kinase receptor Ret (Homo sapiens), P07949 [Y791F]; conditions: at 0.1 µM

Platelet-derived growth factor receptor alpha (Homo sapiens), P16234 [T674I], sequence (P16234 whole entry T674I): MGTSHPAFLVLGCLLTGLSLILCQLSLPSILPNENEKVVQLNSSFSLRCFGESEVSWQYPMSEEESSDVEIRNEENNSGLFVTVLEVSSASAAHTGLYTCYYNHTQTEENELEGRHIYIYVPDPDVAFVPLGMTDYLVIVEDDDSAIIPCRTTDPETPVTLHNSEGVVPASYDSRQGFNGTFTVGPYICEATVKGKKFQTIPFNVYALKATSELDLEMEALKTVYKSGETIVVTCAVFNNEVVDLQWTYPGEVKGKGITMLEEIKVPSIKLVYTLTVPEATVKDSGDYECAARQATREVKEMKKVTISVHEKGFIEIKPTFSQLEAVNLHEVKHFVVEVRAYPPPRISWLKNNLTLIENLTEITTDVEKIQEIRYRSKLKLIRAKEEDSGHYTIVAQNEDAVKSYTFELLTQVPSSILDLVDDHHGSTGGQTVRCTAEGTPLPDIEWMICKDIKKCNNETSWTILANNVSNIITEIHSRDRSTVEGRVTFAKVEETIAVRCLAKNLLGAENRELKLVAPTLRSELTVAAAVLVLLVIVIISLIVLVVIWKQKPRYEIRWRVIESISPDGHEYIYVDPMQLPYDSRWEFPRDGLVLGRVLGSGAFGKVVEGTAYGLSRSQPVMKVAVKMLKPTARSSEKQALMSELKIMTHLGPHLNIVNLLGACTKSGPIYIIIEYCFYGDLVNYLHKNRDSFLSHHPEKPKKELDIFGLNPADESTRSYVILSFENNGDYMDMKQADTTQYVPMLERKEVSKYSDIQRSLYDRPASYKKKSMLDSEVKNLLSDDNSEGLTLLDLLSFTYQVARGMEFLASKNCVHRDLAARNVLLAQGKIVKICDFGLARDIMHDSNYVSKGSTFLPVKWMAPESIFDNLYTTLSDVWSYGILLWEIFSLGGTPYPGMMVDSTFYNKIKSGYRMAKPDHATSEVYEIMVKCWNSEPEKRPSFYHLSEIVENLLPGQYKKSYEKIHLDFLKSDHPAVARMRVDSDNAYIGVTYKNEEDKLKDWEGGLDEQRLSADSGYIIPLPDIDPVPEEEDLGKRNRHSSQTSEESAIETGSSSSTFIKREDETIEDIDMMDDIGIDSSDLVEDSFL
Tyrosine-protein kinase FRK (Homo sapiens), sequence (P42685 whole entry): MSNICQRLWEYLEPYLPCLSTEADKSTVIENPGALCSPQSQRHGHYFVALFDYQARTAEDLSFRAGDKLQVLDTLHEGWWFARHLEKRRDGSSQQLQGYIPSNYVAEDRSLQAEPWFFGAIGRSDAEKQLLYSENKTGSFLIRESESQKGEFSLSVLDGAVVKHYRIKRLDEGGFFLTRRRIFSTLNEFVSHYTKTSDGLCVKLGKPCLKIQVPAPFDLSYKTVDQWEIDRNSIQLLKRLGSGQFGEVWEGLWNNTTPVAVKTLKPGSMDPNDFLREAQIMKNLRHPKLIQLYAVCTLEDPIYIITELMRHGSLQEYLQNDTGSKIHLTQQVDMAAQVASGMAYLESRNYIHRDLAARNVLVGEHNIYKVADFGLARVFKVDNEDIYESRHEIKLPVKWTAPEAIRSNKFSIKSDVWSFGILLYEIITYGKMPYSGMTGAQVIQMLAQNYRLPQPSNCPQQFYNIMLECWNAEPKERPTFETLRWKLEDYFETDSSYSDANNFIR
Protein-tyrosine kinase 2-beta (Homo sapiens), sequence (Q14289 whole entry, looked up): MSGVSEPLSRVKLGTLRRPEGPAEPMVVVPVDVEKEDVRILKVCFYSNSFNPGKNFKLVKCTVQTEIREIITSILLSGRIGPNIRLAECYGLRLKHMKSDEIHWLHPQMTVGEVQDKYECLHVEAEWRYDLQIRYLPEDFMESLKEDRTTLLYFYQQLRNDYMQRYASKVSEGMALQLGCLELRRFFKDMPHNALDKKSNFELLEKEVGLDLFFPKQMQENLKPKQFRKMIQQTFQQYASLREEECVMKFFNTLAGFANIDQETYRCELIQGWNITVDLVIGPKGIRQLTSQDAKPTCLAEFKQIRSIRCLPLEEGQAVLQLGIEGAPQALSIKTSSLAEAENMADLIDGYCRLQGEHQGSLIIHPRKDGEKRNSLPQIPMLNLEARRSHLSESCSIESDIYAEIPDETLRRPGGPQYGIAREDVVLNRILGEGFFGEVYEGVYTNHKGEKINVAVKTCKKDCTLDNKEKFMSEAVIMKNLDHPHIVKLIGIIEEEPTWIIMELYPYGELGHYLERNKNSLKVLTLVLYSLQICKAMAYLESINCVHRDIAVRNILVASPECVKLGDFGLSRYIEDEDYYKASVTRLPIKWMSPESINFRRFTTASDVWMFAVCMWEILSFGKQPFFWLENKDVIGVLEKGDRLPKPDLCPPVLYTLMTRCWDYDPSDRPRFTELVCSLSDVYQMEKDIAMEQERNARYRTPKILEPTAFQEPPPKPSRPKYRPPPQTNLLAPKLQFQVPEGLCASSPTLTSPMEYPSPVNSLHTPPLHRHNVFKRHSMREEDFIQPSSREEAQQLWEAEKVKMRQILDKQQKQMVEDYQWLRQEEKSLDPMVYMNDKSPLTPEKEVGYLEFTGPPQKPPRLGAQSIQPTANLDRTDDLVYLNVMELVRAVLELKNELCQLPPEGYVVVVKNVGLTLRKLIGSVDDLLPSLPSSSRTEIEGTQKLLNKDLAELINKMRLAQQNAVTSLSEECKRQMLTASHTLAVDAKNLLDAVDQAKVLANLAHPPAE
Platelet-derived growth factor receptor beta (Homo sapiens), sequence (P09619 whole entry): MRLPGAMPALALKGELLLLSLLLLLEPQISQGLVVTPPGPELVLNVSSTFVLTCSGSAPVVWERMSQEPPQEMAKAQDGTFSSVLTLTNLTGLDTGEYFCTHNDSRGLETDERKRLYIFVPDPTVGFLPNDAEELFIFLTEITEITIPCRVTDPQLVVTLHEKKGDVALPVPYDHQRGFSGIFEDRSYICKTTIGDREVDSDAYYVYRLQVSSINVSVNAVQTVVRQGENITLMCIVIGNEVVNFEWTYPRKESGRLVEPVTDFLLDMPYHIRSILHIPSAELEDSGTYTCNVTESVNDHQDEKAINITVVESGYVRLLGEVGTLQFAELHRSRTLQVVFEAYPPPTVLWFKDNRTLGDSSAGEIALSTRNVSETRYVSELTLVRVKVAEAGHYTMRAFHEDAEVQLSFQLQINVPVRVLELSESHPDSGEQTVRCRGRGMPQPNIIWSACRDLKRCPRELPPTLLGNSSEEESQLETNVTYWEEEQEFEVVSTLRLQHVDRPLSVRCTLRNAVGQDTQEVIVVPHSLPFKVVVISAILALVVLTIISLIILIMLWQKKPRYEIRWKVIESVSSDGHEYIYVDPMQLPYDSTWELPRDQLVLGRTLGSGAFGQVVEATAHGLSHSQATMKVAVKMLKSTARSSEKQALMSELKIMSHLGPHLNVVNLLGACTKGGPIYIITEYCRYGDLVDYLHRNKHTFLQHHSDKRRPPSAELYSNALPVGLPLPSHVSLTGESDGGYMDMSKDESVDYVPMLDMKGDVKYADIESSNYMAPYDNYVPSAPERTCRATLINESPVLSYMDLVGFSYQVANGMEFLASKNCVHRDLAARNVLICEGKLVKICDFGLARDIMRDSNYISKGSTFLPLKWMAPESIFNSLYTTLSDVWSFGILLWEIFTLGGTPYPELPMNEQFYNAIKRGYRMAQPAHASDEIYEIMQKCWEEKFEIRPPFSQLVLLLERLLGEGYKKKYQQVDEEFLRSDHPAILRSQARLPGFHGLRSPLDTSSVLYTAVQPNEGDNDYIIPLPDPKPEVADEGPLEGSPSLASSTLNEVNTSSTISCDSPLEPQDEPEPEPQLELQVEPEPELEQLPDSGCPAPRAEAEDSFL
Proto-oncogene tyrosine-protein kinase receptor Ret (Homo sapiens), P07949 [V804L], sequence (P07949 whole entry V804L): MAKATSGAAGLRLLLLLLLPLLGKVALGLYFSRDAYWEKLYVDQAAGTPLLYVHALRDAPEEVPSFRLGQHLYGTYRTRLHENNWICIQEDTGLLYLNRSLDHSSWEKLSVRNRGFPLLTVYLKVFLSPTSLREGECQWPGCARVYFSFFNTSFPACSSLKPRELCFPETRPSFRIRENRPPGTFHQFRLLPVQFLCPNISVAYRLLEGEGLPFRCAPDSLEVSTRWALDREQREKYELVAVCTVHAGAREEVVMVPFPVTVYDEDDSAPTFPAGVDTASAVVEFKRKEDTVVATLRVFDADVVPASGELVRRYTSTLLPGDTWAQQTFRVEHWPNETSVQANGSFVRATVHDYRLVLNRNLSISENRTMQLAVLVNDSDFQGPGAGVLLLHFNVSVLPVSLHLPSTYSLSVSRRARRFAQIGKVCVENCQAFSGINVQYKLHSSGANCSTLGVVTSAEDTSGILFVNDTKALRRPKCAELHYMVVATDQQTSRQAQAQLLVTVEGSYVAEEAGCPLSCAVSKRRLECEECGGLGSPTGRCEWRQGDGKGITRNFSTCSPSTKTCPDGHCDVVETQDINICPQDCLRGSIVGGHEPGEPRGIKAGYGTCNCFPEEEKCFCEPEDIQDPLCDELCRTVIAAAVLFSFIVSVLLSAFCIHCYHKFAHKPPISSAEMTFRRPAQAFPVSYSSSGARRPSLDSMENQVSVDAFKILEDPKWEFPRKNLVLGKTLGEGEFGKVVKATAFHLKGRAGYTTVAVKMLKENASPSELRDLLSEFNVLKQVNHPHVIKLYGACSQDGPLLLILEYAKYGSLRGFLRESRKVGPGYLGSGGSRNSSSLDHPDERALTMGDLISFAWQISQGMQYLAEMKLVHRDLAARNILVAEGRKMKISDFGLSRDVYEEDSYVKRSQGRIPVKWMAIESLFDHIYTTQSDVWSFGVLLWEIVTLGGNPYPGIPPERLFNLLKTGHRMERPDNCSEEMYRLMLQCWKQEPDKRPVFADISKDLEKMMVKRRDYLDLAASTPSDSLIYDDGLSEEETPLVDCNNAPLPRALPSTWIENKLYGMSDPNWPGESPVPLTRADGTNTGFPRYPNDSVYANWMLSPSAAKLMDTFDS

Compound	inhibition [1]	inhibition [2]	inhibition [3]	inhibition [4]	inhibition [5]	inhibition [6]	inhibition [7]	inhibition [8]	inhibition [9]	inhibition [10]	inhibition [11]	inhibition [12]	inhibition [13]	inhibition [14]	inhibition [15]	inhibition [16]	inhibition [17]	inhibition [18]	inhibition [19]	inhibition [20]
COC(=O)Nc1nc2cc(Oc3ccc(NC(=O)Nc4cccc(C(=O)O)c4)cc3)ccc2[nH]1	2.82%	10.8%	39.3%	0.99%	1.56%	6.17%	35.1%	18.8%	43.9%	6.26%	16.2%	0.4%	0.91%	-5.8%	6.37%	7.47%	14.1%	2.8%	15%	1.53%
NS(=O)(=O)c1ccc(N/N=C2\C(=O)Nc3ccc(C(=O)NCCc4c[nH]cn4)cc32)cc1	43.1%	23.6%	65.6%	15.9%	62.5%	6.94%	14.5%	12.9%	54.9%	38.6%	82.7%	0.73%	3.44%	12.8%	24.2%	15.3%	57.8%	42.6%	83.5%	22.8%
c1cnn2ncc(-c3ccnc(Nc4ccc5c(c4)OCCO5)n3)c2c1	26.9%	16.1%	51.5%	6.44%	40.6%	16.9%	74.7%	23.3%	61.7%	18.4%	67.3%	1.69%	3.19%	32.6%	84.6%	5.62%	21.9%	5.79%	22%	4.73%
Cc1nnc(-c2ccc(C)c(-c3ccc(C(=O)Nc4cccc(C#N)c4)cc3)c2)o1	2.91%	7.61%	15.8%	0.78%	2.5%	3.31%	6.79%	3.46%	5.28%	6.49%	10.9%	2.05%	2.02%	4.97%	6.48%	7.9%	12.9%	4.42%	8.03%	4.58%
CCn1c(-c2nonc2N)nc2ccncc21	1.96%	8.83%	7.48%	0.54%	1.96%	2.72%	1.31%	2.31%	3.59%	0.36%	5.63%	0.98%	0.17%	3.23%	7.52%	2.99%	5.58%	4.69%	-1.85%	1.52%
Nc1ncnc2occ(-c3ccc(NC(=O)Nc4cccc(C(F)(F)F)c4)cc3)c12	90.2%	88.2%	93.1%	26.5%	76.4%	79.5%	85%	95.3%	99%	69.4%	94.8%	4.28%	21.2%	8.39%	32.3%	84.9%	87.2%	64.8%	79.9%	73.9%
CN(C)c1cc2c(Nc3ccc4nc(Cc5ccccc5)[nH]c4c3)ncnc2cn1	0.22%	9.58%	24.4%	4.07%	5.67%	5.35%	6.9%	5.97%	22.8%	5.76%	12.1%	-0.33%	3.88%	15.7%	11.8%	7.21%	13.2%	3.89%	7.59%	6.91%
CS(=O)(=O)CCN(CC#N)Cc1ccc(-c2ccc3ncnc(Nc4ccc(OCc5cccc(F)c5)c(Cl)c4)c3c2)o1	1.87%	5.88%	10.3%	1.15%	3.78%	1.63%	5.75%	1.15%	4.06%	4.64%	6.45%	1.47%	2.48%	3.85%	9.33%	0.24%	2.76%	1.02%	3.35%	2.36%
CCCN1CCC(Oc2cc(Nc3nc(Nc4cccc(F)c4C(N)=O)c4cc[nH]c4n3)c(OC)cc2Cl)CC1	8.65%	3.93%	11.6%	0.78%	-0.29%	2.51%	1.04%	1.89%	4.25%	4.35%	8.63%	-0.17%	0.23%	38.2%	92.4%	7.67%	12.8%	3.55%	15.5%	4.36%
COc1ccccc1Nc1ncc(-c2ccccc2)o1	2.74%	14.1%	47.5%	4.24%	6.87%	16.9%	69.4%	35.6%	53.5%	11.1%	47.7%	3.68%	5.01%	0.49%	11.1%	5.4%	6.88%	3.68%	5.75%	9.37%
Cc1nn(C)c2cc(N(C)c3ccnc(Nc4cccc(S(N)(=O)=O)c4)n3)ccc12	6.58%	22.9%	61.2%	7.33%	36.1%	5.29%	15.1%	23.2%	70.1%	18.2%	61.6%	3.71%	11.6%	9.35%	17.8%	11.9%	39%	5.4%	34.2%	12.6%
NS(=O)(=O)c1cccc(-c2ccc3c(NC(=O)C4CC4)n[nH]c3c2)c1	4.13%	3.24%	9.75%	1.86%	7.06%	-0.86%	1.24%	3.88%	6.54%	0.91%	5.08%	0.47%	1.64%	-7.23%	5.72%	2.41%	1.62%	-0.14%	-1.66%	-2.8%
CC1=C(C(=O)Nc2ccc3[nH]ncc3c2)C(c2ccc3ccccc3c2)CC(=O)N1 (stereo not given)	5.45%	8.08%	14.6%	2.86%	5.83%	3.54%	5.01%	5.52%	7.45%	2.15%	13.7%	2.73%	17.3%	3.97%	7.64%	20.4%	65.8%	12.4%	53.2%	20.1%
Nc1nc(-c2ccccn2)c(-c2ccc3ncccc3n2)s1	4.69%	5.63%	11.4%	1.02%	1.79%	3.45%	7.4%	-0.56%	-1.5%	6.46%	7.71%	2.13%	1.57%	8.82%	12.2%	1.19%	4.76%	1.3%	5.95%	2.3%

Source: ChEMBL document CHEMBL1961873, “Compounds: GSK PKIS; Assays: Nanosyn kinase panel” (2012)
